Compound activity from PubChem.
Tau fibril FP: blocks human tau fibril formation measured by polarization | P10636 | K18 P301L tau heparin fibrillization, Alexa594 FP, 6 h | Potency, µM (highest dose often 57.7 µM), for inactives: at the highest dose activity, negative = inhibition, usual class: inhibitors | actives 0.39% (n = 280,000) | AID 1468; note: potency is the fitted concentration of half-maximal effect; nearly all actives have a fitted effect of over 55% in size
Target sequence (P10636 561-689 P618L limits assumed): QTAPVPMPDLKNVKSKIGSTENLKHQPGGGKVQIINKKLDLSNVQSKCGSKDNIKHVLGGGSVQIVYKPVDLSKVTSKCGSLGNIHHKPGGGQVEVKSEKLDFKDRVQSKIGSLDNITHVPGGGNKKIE
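Heparin (20 uM) drove fibril formation of recombinant tau K18 P301L, 15 uM unlabeled with 0.24 uM Alexa 594 label, for 6 hr at 37 C in 100 mM sodium acetate pH 7. Fluorescence polarization (555/632 nm) read 1 hr after 30 uM ThT.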
Tau fluor cs: counter-screen for tau fibril formation inhibitors; tau K18 P301L Alexa594 fluorescence, heparin fibrillization; Potency, µM (highest dose often 57.7 µM), for the others: top-dose activity change, negative = decrease; actives 0.93% (n = 280,000); note: potency is the fitted concentration of half-maximal effect; nearly all actives have a fitted effect of over 55% in size
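Human K18 P301L tau (15 uM unlabeled plus 0.24 uM Alexa 594-labeled, final) in 100 mM sodium acetate pH 7 was mixed with compound and 20 uM heparin and incubated 6 hr at 37 C.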
USP1-UAF1 inh: blocks the human USP1/UAF1 deubiquitinase complex | Potency, µM (highest dose often 57.1 µM), inactives show at the highest dose activity change, negative = inhibition, most hits filed as inhibitors | actives 0.23% (n = 390,000) | recombinant USP1/UAF1, Ub-Rhodamine cleavage fluorescence; note: potency is the fitted concentration of half-maximal effect; nearly all actives have a fitted effect of over 60% in size
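1 nM enzyme complex + cpd, 15 min RT; start with Ub-Rho 150nM final; kinetic fluorescence ex 480/em 540, 6 reads q60 s. Buffer 50mM HEPES pH 7.8, 0.5mM EDTA, 0.1 mg/ml BSA, 1mM TCEP, 0.01% Tween-20.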
Coupling enz: inhibits coupling enzyme system, counter-screen for aldolase hits; coupling enzyme system counterscreen, AmpLite Red fluorescence; activity change, negative = inhibition, % at 58.2 µM, hits read low; actives 0.67% (n = 290,000); AID 2472; in the data active = activity change below about -30%
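First, compound is pin-transferred into glyceraldehyde-3-phosphate coupling-enzyme reagent at 57.5 uM final and held 10 min at RT. Next, substrate, coupling system and AmpLite Red are added. After 20 min RT, fluorescence (525/598 nm) is read.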
Tau ThT inhib: tau fibrillization inhibition (ThT binding); P10636; recombinant tau K18 P301L (four-repeat tau fragment), heparin-induced fibrillization, ThT fluorescence; Potency, µM (series often up to 57.4 µM), inactives show at the highest dose activity, negative = inhibition, hits mostly inhibitors; actives 2.1% (n = 270,000); AID 1460; note: potency is the fitted concentration of half-maximal effect; nearly all actives have a fitted effect of over 55% in size
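Heparin-induced (20 uM) aggregation of recombinant human K18 P301L tau, 15 uM unlabeled with 0.24 uM labeled, pH 7 acetate buffer, 6 hr at 37 C with compound. Fibrils quantified by 30 uM ThT fluorescence after 1 hr ambient incubation.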
Active calls of the source: *; ? = inconclusive; . = no result given; [ ] = another dose, or the depositor's remark. Sampled rows, rich in hits. Any-hit rate of the full collection: about 2.3%. Unless noted, calls come from the whole dose curve; as a rule, active = well fitted curve in the direction sought with a large enough effect; inconclusive = small, poorly fitted or top-dose-only effect, or another doubt; inactive = no such curve, though single readings can be large; an effect the other way counts as inactive or inconclusive. % is set by controls: 0 for no effect and ±100 for the full control effect.

SMILES | Tau fibril FP | Tau fluor cs | USP1-UAF1 inh | Coupling enz | Tau ThT inhib
COc1cc(NC(=O)CC2C(=O)N(c3cccc(C)c3)C(=O)N2Cc2cccs2)cc(OC)c1 (configuration not stated) | ? | ? | -10% | . | 1%
COc1cc(/C=C2/CCC/C(=C\c3cc(O)c(OC)c(Cl)c3)C2=O)cc(Cl)c1O | ? | ? | -22% | -1 | 11µM*
CCOc1cc(CNc2ccccc2)cc(Br)c1OCc1ccc(F)cc1 | 6% | ? | ? | -7 | -12%
Cc1ccc(N2CC(NC(=O)Cc3cccs3)CC2=O)cc1C (configuration not stated) | -5% | -8% | ? | . | -5%
Cc1cccc(N/N=C/c2ccc(C)s2)c1 | . | . | -20% | 0 | .
Cc1nnc(SCc2ccccc2)c2cc3sccc3n12 | ? | -26% | -26% | . | 22µM*
CCN1/C(=C2\C(=O)N(c3ccccc3)N=C2C)C=Cc2cc(C)ccc21 | 4% | -7% | -8% | 3 | ?
CCCNC(=O)c1c[nH]c2ccc(S(=O)(=O)N(C)c3ccc(OCC)cc3)cc2c1=O | 14µM* | ? | -6% | -7 | -2%
O=C(Cn1cc(S(=O)(=O)Cc2ccccc2Cl)c2ccccc21)Nc1ccc(F)cc1F | ? | ? | -12% | . | -9%
CCSc1ncc(Cl)c(C(=O)Nc2sc3c(c2C(=O)NCCCOC)CCCC3)n1 | -9% | -16% | 7% | . | -17%
NC(=O)C1CCCN(C(=O)c2ccc(Cl)c(S(=O)(=O)N3CCc4ccccc43)c2)C1 (configuration not stated) | . | . | -1% | . | .
CN1C[C@@H]2C[C@@H](c3cccn3-c3nccs3)N3CCC[C@@]23C1=O | 3% | 1% | -14% | 1 | -7%
O=S(=O)(O)c1cccc(N=Nc2c(O)ccc3ccccc23)c1 | ? | -23% | ? | 5 | .
CC(=O)Nc1cccc(-c2csc(Nc3ccc(C)cn3)n2)c1 | 14% | 14µM*[quencher] | -2% | 0 | ?
Cc1[nH]c2c(C)cccc2c1CCNC(=O)c1ccc2c(c1[N+](=O)[O-])C(=O)c1ccccc1C2=O | 6% | 7.9µM*[quencher] | -28% | -31* | ?
CCCC[n+]1ccn(C2=C([O-])c3ccccc3C(=O)/C2=N\S(=O)(=O)c2ccc(Cl)cc2)c1 | ? | ? | ? | -45* | 11µM*
COc1ccccc1C(C[N+](=O)[O-])c1c[nH]c2ccccc12 (configuration not stated) | ? | 32µM*[quencher] | -8% | -3 | -7%
Cc1cccc(C)c1NC(=O)CN1C(=O)NC(C)(CCc2ccccc2)C1=O (configuration not stated) | 1% | 5% | -11% | 0 | 1%
CCCCCCCCCCCCCc1ccco1 | -9% | -6% | . | 1 | -1%
Cc1ccc(/C=C2\SC(=S)N(/N=C/c3cc([N+](=O)[O-])ccc3O)C2=O)o1 | ? | ? | -25% | -6 | 18µM*
COc1ccc(-c2nn(-c3ccc(F)cc3)c3c2cnc2ccc(F)cc23)cc1OC | -8% | -4% | -9% | . | -2%
CC(C)CN1C(=O)c2ccc(NC(=O)c3cccs3)cc2C1=O | ? | ? | -25% | 0 | -10%
COc1ccc(C2=CC3=CC(=O)C(C)(O)C(=O)C3=CO2)cc1 (configuration not stated) | 6% | -11% | . | 1 | -15%
COc1ccc(C(=O)O)c(O)c1OC | ? | -19% | . | -1 | -8%
COc1cc(NC(=O)CC2C(=O)N(c3ccccc3)C(=O)N2Cc2ccc(F)cc2)cc(OC)c1 (configuration not stated) | -6% | -24% | -8% | . | -7%
SMILES | Tau fibril FP | Tau fluor cs | USP1-UAF1 inh | Coupling enz | Tau ThT inhib
CCN(CC)CCCNC(=O)c1c(C)oc2ncnc(N3CCOCC3)c12 | 7% | -7% | -14% | . | -4%
Cc1ccccc1N1C(=O)C(Cl)=C(N2CCCCCC2)C1=O | ? | -25% | -14% | 3 | ?
COc1cc(/C=C2\SC(=O)NC2=O)ccc1Oc1ccc([N+](=O)[O-])cc1[N+](=O)[O-] | -10% | ? | -16% | 3 | 14µM*
O=c1cc(O)c2ccc(O)cc2o1 | 2% | -4% | -7% | 0 | -9%
CCCCn1c(CNC(C)=O)nc2ccccc21 | -6% | -1% | -10% | 1 | -10%
O=C1C(Nc2ccc(O)cc2)=C/C(=N/S(=O)(=O)c2cccs2)c2ccccc21 | ? | 13µM*[quencher] | 4.5µM* | -37* | 13µM*
O=C(/C=C/c1cccc([N+](=O)[O-])c1)NC(=S)Nc1cccc(NC(=O)c2ccccc2Cl)c1 | -2% | ? | -17% | -4 | ?
Cc1ccc(/C=N/Nc2nc(C(C)(C)C)cs2)o1 | ? | ? | -14% | -1 | ?
Nc1cccc2nsnc12 | ? | -16% | ? | -23 | 28µM*
S=C(NCCC(c1ccccc1)c1ccccc1)Nc1ccccc1Cl | ? | ? | -19% | -3 | 14%
CCOC(=O)C(C(=O)OCC)c1cc(Br)c2noc3c2c1C(=O)c1ccccc1-3 | 2.2µM* | 2.5µM*[quencher] | 44% | -64* | 1.1µM*
COc1ccc(CNn2cnnc2)c(O)c1 | . | . | -7% | 1 | .
O=S(=O)(O)c1cc(O)c2ccc(Nc3ccccc3)cc2c1 | . | . | 3% | . | .
CC(=O)C1=C(C)NC2=C(C(=O)c3ccccc32)C1c1ccccc1 (configuration not stated) | 15% | ? | -12% | 0 | 18µM*
CC1=C(C(=O)Nc2ccccc2)C(c2ccccc2[N+](=O)[O-])NC(=O)N1 (configuration not stated) | ? | ? | -16% | -4 | 25µM*
O=C(NNc1cc(N2CCOCC2)nc(N2CCOCC2)n1)c1ccc([N+](=O)[O-])cc1 | ? | -21% | 32µM* | -54* | ?
CCCC(=O)OCCNc1cc(SCCC(=O)OC)c2nonc2c1[N+](=O)[O-] | -2% | -6% | -19% | -23 | -1%
CC(=O)Nc1ccc(Nc2nc(-c3ccccc3)nc3ccccc23)cc1 | -3% | 14µM*[quencher] | -20% | 1 | ?
Cc1ccc(C)c(CSc2cn(CCNC(=O)c3cccs3)c3ccccc23)c1 | -12% | 8.9µM*[quencher] | -31% | . | ?
CC(=O)Nc1sc(N/N=C\c2ccccc2Cl)nc1-c1cccs1 | 1% | 4% | -5% | -3 | 10%
CCOC(=O)c1c(C)oc2c1c(C(c1cccnc1)N1CCCCC1)c(O)c1ccccc12 (configuration not stated) | 6% | ? | -2% | -36* | ?
Cc1ccc(/C=N/NC(=O)c2cccc(S(=O)(=O)Nc3ccccc3Cl)c2)s1 | -9% | ? | -19% | -34* | -14%
O=C(/N=C1\NC(=O)C(F)(C(F)(F)F)S1)NC1CCCCC1 (configuration not stated) | ? | -16% | -11% | 6 | 25µM*
CC(=O)Nc1ccc(NC(=O)C(Cc2ccccc2)N2Cc3ccccc3C2=O)cc1 (configuration not stated) | -12% | -24% | -9% | . | -9%
COc1ccc(C=C2SC(=S)NC2=O)c(OC)c1OC | . | . | -14% | . | .
Cc1ccc2c(CNCc3cccs3)c(C(=O)O)n(Cc3ccc(F)cc3)c2c1 | 5% | -2% | -13% | . | 0%
O=C1c2ccccc2C(=O)C12OC2c1ccc(Cl)cc1 (configuration not stated) | ? | -20% | . | -22 | 3.2µM*
